Drawing on ChEMBL document CHEMBL4513216, “Probing the Open Global Health Chemical Diversity Library for Multistage-Active Starting Points for Next-Generation Antimalarials” (ACS Infect Dis, 2020), this text covers INHIBITION for 53 molecules.

In all, about 69,000 compounds went through this assay and about 8,600 (12%) showed an effect of 50% or more. The full list was thinned out, with strong results kept by preference.

This experiment deals with Plasmodium berghei. The experiment is described as follows: Screen against P. berghei liver stage (PbLuc), transformed with Luciferase, at 10uM. It is filed as functional, HepG2. The conditions noted are these: tested at 10 uM.
Consider `Cc1nc2ccc(C(=O)N3CC[C@H](O)[C@@H](N4CCOCC4)CC3)cc2[nH]1`, for which the INHIBITION is on record as -5.71%.

`C[C@]1(O)CN(CCC(N)=O)CC[C@@H]1Oc1cccc(F)c1`: the INHIBITION turned out to be 53%.

Turning to `Cc1ccccc1SCC(=O)NC1CCC(n2cnnc2)CC1` (stereo not drawn), the INHIBITION is 34.1%.

`CC(C)=CCN1C[C@@H]2CC[C@H]1CN(CCC(=O)NCc1ccco1)C2`: the INHIBITION amounted to 29.7%.

`O=C(c1cccnc1)N1CCCC(c2ncncc2-c2ccncc2)C1` (stereo not drawn): the INHIBITION is recorded as 44.8%.

On to `CC(=O)N1CCC(NS(=O)(=O)c2cccnc2)CC1`, for which the INHIBITION was found to be 69.3%.

Regarding `Cc1ccc(CN2CCCC3(CCCC(=O)N3C)C2)s1` (stereo not drawn), the INHIBITION is 4.98%.

For `CC(C)c1cc(C(=O)N2CCOC3(CCNCC3)C2)no1`, the INHIBITION stood at 28.2%.

Turning to `Cc1ccc(C(=O)NCC(O)c2ccc(F)c(F)c2)c(=O)[nH]1` (stereo not drawn), the INHIBITION is recorded as 26.6%.

As to `CN1CCC(NC(=O)c2cc(C3CCCCC3)nc3ccccc23)CC1`, the INHIBITION was found to be 10.5%.

For `CC1CCCCN1C(=O)CN1CCN(c2ccc3nncn3n2)CC1` (stereo not drawn), the INHIBITION is 24%.

Turning to `Cc1csc(C(C)(C)NCCOc2ccc(CC#N)cc2)n1`, the INHIBITION came to 58.1%.

In the case of `CCOc1ccc(Cl)c(C(=O)N2CCN(CC(O)CC)CC2)n1` (stereo not drawn), the INHIBITION is reported as 14.1%.

Consider `OCc1c(Cl)ncn1-c1ccccc1`, for which the INHIBITION stood at 46.4%.

For the molecule `COc1ccc(OC)c(CN(C)c2nc3c(cnn3C)c(=O)[nH]2)c1`, the INHIBITION is reported as 4.3%.

For `CN1CC2(CCCN(Cc3cccc(Oc4ccccc4)c3)C2)OC1=O` (stereo not drawn), the INHIBITION was found to be 42.5%.

With `CC(C)COC1CC2(CCN(Cc3nccn3C)CC2)C1`, the INHIBITION came to 31.6%.

Turning to `NC(=O)CCC1CCCN(c2ccnc3cc(F)ccc23)C1` (stereo not drawn), the INHIBITION came out at 79.3%.

For the molecule `O=S(=O)(C1CC1)N1Cc2[nH]nc(COCC3CC3)c2C1`, the INHIBITION amounted to 36.4%.

Regarding `CC(C)n1c2ccccc2c2c1cc(C(=O)N(C)C)n2S(C)(=O)=O`, the INHIBITION is recorded as 49.4%.

For `Cc1ccc(C(=O)N2C[C@@H](N3CCN(C)CC3)[C@H]3OCCC[C@H]32)cn1`, the INHIBITION was found to be 10.4%.

Consider `Cc1noc(C2CCCN(C(=O)c3ccc(Br)o3)C2)n1` (stereo not drawn), for which the INHIBITION is reported as 60.5%.

On to `CCn1nc(C)c(CNC(=O)NCC(C)(O)c2ccc(C)o2)c1C` (stereo not drawn), for which the INHIBITION is recorded as -8.5%.

As to `O=C(NCCC(=O)N1CCCc2ccccc21)c1ccc(F)cc1F`, the INHIBITION turned out to be 11.6%.

Regarding `CN(C)C(=O)[C@@H]1C[C@@H]2CCN(Cc3nccs3)C[C@@H]2O1`, the INHIBITION is recorded as 19.9%.

`CS(=O)(=O)NC(=O)c1ccn(-c2cccc(Br)c2)n1`: the INHIBITION is 16.3%.

For `CC(C)CN1CCNC(=O)C12CCN(C(=O)c1ccccn1)CC2`, the INHIBITION came to 50.7%.

`Cc1ccc(CN(C)C(=O)c2cc(Cn3ccnc3C(C)C)[nH]n2)o1`: the INHIBITION came out at 42.3%.

In the case of `CN1CCOCC2(CCCN(C(=O)c3cn(C)cn3)C2)C1` (stereo not drawn), the INHIBITION is on record as -57.7%.

As for `O=C1CCN(CCCS(=O)(=O)c2ccc(Cl)cc2)CCN1`, the INHIBITION turned out to be 20.6%.

Regarding `COCCCN(Cc1cnc(-c2cccs2)nc1)C1CCN(C)CC1`, the INHIBITION was 13%.

`CS(=O)(=O)NC1CCc2[nH]c(=O)ccc2C1` (stereo not drawn): the INHIBITION worked out at 30.5%.

Turning to `COc1ccc(-c2cnc(CN3CCCC3CO)o2)cc1` (stereo not drawn), the INHIBITION turned out to be 15.1%.

As for `COCCn1nc(C(=O)N(C)Cc2ccc3ccccc3c2)ccc1=O`, the INHIBITION is reported as 43.4%.

Consider `c1cnn(CCN2CCOC(Cn3cccn3)C2)c1` (stereo not drawn), for which the INHIBITION stood at -59.4%.

In the case of `O=C(NCc1ccco1)[C@H]1C[C@@H]2CCN(c3cccc(F)c3)C[C@H]2O1`, the INHIBITION is 44.1%.

As to `COc1cc(OC)c2nc(NCCN3CCNC3=O)cc(C)c2c1`, the INHIBITION is 7.92%.

On to `O=C(c1cccnc1)N1CCC2(CC1)CNc1c(F)cccc12`, for which the INHIBITION is on record as 40.5%.

Take `Cn1ncc2c1CN(C(=O)Cc1ccccn1)CC2COCC1CC1` (stereo not drawn): the INHIBITION came out at 64.9%.

Turning to `CC[C@H](C)[C@H](N)C(=O)N1CC(=O)c2sc(NCc3ccccc3)nc2C1`, the INHIBITION was determined as 61.9%.

Regarding `COc1ncccc1C(=O)NC1CCOc2ccccc21` (stereo not drawn), the INHIBITION is 33.3%.

For `COc1ncccc1CN1C[C@@H]2COC[C@]2(CNC(=O)c2ccno2)C1`, the INHIBITION was 29%.

For the molecule `CCOC1COC2(CCN(C(=O)c3cccc(C)n3)CC2)C1` (stereo not drawn), the INHIBITION was 63.3%.

As for `CN(Cc1ccco1)[C@@H]1CN(Cc2ccco2)[C@@H]2CCCO[C@H]12`, the INHIBITION worked out at 15.4%.

On to `N#Cc1c(Cl)nsc1NCc1ccc(N2CCCC(C(N)=O)C2)cc1` (stereo not drawn), for which the INHIBITION was 26.6%.

Turning to `Cc1cnn(CCNCc2ccccc2OCc2ccccn2)c1`, the INHIBITION is -15.5%.

As to `CC1=Nc2c(c(O)nn2C(C)C)C(c2cnn(C)c2)S1` (stereo not drawn), the INHIBITION was 21.7%.

Regarding `Cc1ccc(CN2C[C@@H]3CCCO[C@@H]3[C@H](NC(=O)CC3CC3)C2)s1`, the INHIBITION was 49.3%.

As to `N#Cc1ccc(CNc2ncc(C#N)cc2Cl)cc1`, the INHIBITION turned out to be 20.1%.

Take `COCCCC(=O)N(CCC(=O)O)Cc1ccc(F)c(F)c1`: the INHIBITION is listed as 23.1%.

`CSc1nc2ccsc2c(=O)n1CC(=O)N(C)C1CCCCC1`: the INHIBITION was determined as 26.6%.

`CCN(Cc1cccc(C)c1)Cc1nc2c(cnn2C)c(=O)[nH]1`: the INHIBITION was 49.1%.

Consider `CS(=O)(=O)Cc1ccc(C(=O)NC2CCc3nccn3C2)o1` (stereo not drawn), for which the INHIBITION is listed as -16.38%.
